Experimental data taken from ChEMBL document CHEMBL1961873, “Compounds: GSK PKIS; Assays: Nanosyn kinase panel” (2012).

tested on: Platelet-derived growth factor receptor alpha (Homo sapiens), P16234 [T674I]; conditions: at 1 µM
Sequence (P16234 whole entry T674I): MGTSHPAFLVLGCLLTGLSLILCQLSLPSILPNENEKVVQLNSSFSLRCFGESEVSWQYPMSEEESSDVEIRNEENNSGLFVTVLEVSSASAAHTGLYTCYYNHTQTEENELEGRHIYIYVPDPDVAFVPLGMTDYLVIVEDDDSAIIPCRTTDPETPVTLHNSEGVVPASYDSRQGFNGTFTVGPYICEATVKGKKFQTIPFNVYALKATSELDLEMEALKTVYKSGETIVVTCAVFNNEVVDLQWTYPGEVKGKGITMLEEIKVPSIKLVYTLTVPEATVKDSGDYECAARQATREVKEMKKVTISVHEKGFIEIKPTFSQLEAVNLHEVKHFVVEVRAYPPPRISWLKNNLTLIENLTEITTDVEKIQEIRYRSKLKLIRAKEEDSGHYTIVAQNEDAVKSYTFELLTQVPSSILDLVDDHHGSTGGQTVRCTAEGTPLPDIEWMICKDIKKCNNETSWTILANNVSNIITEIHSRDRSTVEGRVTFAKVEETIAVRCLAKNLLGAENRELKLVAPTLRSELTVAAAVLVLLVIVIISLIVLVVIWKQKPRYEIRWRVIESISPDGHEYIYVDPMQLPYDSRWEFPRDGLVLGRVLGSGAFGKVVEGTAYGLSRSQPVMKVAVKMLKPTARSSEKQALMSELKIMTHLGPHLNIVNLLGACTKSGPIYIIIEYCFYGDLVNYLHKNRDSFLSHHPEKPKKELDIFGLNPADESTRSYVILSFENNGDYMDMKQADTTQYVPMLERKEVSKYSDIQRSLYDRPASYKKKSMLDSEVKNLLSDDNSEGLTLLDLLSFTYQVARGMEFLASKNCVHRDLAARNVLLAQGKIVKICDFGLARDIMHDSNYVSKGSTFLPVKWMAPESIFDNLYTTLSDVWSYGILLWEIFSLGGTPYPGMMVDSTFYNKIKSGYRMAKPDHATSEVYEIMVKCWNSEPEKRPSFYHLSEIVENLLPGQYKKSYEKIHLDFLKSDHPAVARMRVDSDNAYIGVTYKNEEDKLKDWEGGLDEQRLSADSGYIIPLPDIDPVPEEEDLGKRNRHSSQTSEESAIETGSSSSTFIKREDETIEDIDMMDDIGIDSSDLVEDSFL

Compound	inhibition
COc1ccc2cc(-c3c(-c4ccncc4)nc(-c4ccc(S(C)(=O)=O)cc4C)n3C)ccc2c1	10.1%
C/C(Nc1ccc(S(N)(=O)=O)cc1)=C1/C(=O)Nc2ccccc21	95.7%
Fc1ccc(-c2c(-c3ccncc3)nc3n2CCS3)cc1	3.84%
C#Cc1cccc(Nc2ncnc3ccc(OCCCCNCCS(C)(=O)=O)cc23)c1	25.4%
COc1ccc2ncn(-c3cc(O[C@H](C)c4ccccc4Cl)c(C(N)=O)s3)c2c1	9.98%
Fc1ccc(-c2nc3n(c2-c2ccncc2)CCS3)cc1	6.09%
CCS(=O)(=O)c1ccc(OC)c(Nc2ncc(-c3cccc(-c4ccccc4F)c3)o2)c1	6.31%
Nc1nccc(-c2c(-c3ccc(F)cc3)ncn2C2CCC(O)CC2)n1 (configuration not stated)	0.82%

tested on: Platelet-derived growth factor receptor alpha (Homo sapiens), P16234 [V561D]; conditions: at 0.1 µM
Sequence (P16234 whole entry V561D): as the sequence (P16234 whole entry T674I) above, with V561D, I674T counted along it

Compound	inhibition
CCC(=O)Nc1ccc(C)c(-c2ccc(C(=O)NCC3CC3)cc2)c1	4.95%
CN(C)CCOc1ccc(-c2cc(-c3ccc4c(c3)CCC4=NO)c(-c3ccncc3)o2)cc1	0.77%
c1ccc(-c2n[nH]cc2-c2ccnc(-c3ccc(OCCN4CCOCC4)cc3)c2)nc1	11.7%
COc1cccc(/C=N/Nc2ncnc3c2cnn3-c2cccc(OC)c2)c1	2.65%
NCc1ccc(-n2c(-c3nonc3N)nc3cnccc32)cc1	2.5%
Cc1ccc(C(=O)NC2CCC2)cc1-c1ccc(C(=O)NCC2CC2)cc1	2.49%
COc1cc(Nc2ncc3c(C)nc(-c4cccc(Oc5ccccc5)c4)n3n2)cc(OC)c1OC	1.43%
Fc1ccc(-c2ncn(C3CCNCC3)c2-c2ccnc(Oc3ccc(F)c(F)c3)n2)cc1	2.26%
COC(=O)Nc1nc2ccc(Sc3ccc(NC(=O)Nc4cc(C(F)(F)F)ccc4F)cc3)cc2[nH]1	11.9%
NC(=O)c1cc(-c2ccc(F)cc2)cc(-c2ccncc2)c1N	3.94%
CN(C)CCCNc1nccc(-c2c(-c3ccc(F)cc3)nn3cc(C(F)(F)F)ccc23)n1	0.27%
CCc1nccc2c1nc(-c1nonc1N)n2CC	0.72%
COc1ccc(-c2ccc3c(NC(=O)C4CC4)n[nH]c3n2)cc1	4.3%
O=C1Nc2ccc(I)cc2C1=Cc1cc(Br)c(O)c(Br)c1	3.34%
O=C(Nc1n[nH]c2nc(-c3ccc(O)cc3)c(Br)cc12)C1CC1	19.7%
CS(=O)(=O)CCNCc1cc(-c2cc3c(Nc4ccc(OCc5cccc(F)c5)c(Cl)c4)ncnc3s2)cs1	4.52%
Cc1nnc(-c2ccc(C)c(-c3ccc(C(=O)NCc4ccc(Cl)cc4)cc3)c2)o1	1.34%

Compound	inhibition
Cc1ccc(C(=O)NC(C)C)cc1-c1ccc(C(=O)NCC2CC2)cc1	1.87%
O=C(Nc1ccc(Oc2ccc3[nH]c(NC(=O)c4ccccc4)nc3c2)cc1)Nc1cc(C(F)(F)F)ccc1F	25.5%
COc1cc(C)c(N(C)C(=O)CN(C)C)cc1Nc1nc(Nc2cccc(F)c2C(N)=O)c2cc[nH]c2n1	-2.16%
CN(C)c1ccc2c(c1)/C(=C/Nc1ccc(S(N)(=O)=O)cc1)C(=O)N2	14.9%
c1ccc(Oc2ccc(Nc3ncc(-c4ccccc4)o3)cc2)cc1	7.31%
COc1cccc(-n2cnc3c(N/N=C/c4ccncc4)ncnc32)c1	10.3%
Fc1ccc(-c2ncn(C3CCNCC3)c2-c2ccnc(Oc3ccc(Oc4ccccc4)cc3)n2)cc1	2.74%
O=C(NCC1CC1)c1ccc(-c2cccc(C(=O)NC3CC3)c2)cc1	-0.78%
N#Cc1ccc(Oc2nccc(-c3c(-c4ccc(F)cc4)ncn3C3CCNCC3)n2)cc1	3.7%
COc1ccc2cc(-c3c(-c4ccncc4)nc(-c4ccc(S(C)(=O)=O)cc4C)n3C)ccc2c1	8.36%
C/C(Nc1ccc(S(N)(=O)=O)cc1)=C1/C(=O)Nc2ccccc21	25%
Fc1ccc(-c2c(-c3ccncc3)nc3n2CCS3)cc1	2.1%
C#Cc1cccc(Nc2ncnc3ccc(OCCCCNCCS(C)(=O)=O)cc23)c1	5.37%
COc1ccc2ncn(-c3cc(O[C@H](C)c4ccccc4Cl)c(C(N)=O)s3)c2c1	4.37%
Fc1ccc(-c2nc3n(c2-c2ccncc2)CCS3)cc1	-0.4%
CCS(=O)(=O)c1ccc(OC)c(Nc2ncc(-c3cccc(-c4ccccc4F)c3)o2)c1	18.5%
Nc1nccc(-c2c(-c3ccc(F)cc3)ncn2C2CCC(O)CC2)n1 (configuration not stated)	5.61%
